Shown are actives, neighbours in structure and some others; about 1.3% of the full set was active somewhere.
PKA-R1A activ: activators of PKA-R1A complex; AID 504707; activation, % at 11.4 µM; P00514+P68181; 340,000 compounds, 0.083% hits; PKA-R1A dissociation, Cy5-IP20 fluorescence polarization; scaled: DMSO 0%, 113 µM cGMP 100%;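 active = percent activation above the mean of all tested compounds plus 3 SD, cut at about 19% in these data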;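 note: higher means more PKAc released from R1A so a rise in polarization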
PKA-R2B activ: PKA-R2B complex activation; PKA-R2B holoenzyme dissociation, Cy5-IP20 fluorescence polarization; R2B truncated from residue 108, S112A mutant; 0% DMSO only, 100% 113 µM cGMP; activation, % at 11.4 µM; 340,000 compounds, 0.079% hits;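 active = activation above a cutoff set at the mean over all compounds plus 3 SD, cut at about 18% in these data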;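 note: higher means more holoenzyme dissociation and a rise in polarization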
Rin1 Abl inh: blocks binding of human Rin1 to Abl; AID 588664; P00519+Q13671; inhibition, % at 7.35 µM; TR-FRET Rin1/Abl binding, biochemical; 360,000 compounds, 0.4% hits; in the data active = inhibition above about 5%, passing the limit was not always enough
IDE cell inh: inhibits human insulin-degrading enzyme in HEK cells. FAbetaB cleavage, fluorescence polarization. inhibition, % at 5.59 µM. 320,000 compounds, 0.41% hits;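 active = percent inhibition above the average of all tested compounds plus 3 SD, set per screening campaign, cut at about 16% in these data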;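 note: IDE supplied by intact live HEK cells; FP after avidin binding of uncleaved biotin substrate so inhibition keeps polarization high; 0% = DMSO wells and 100% = 60 µM reference IDE inhibitor Ii1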
E coli Lon inh: inhibits E. coli Lon protease. P0A9M0. purified E. coli Lon protease, fluorescence polarization. inhibition, % at 7.94 µM. 360,000 compounds, 0.42% hits; in the data active = inhibition above about 13%, passing the limit was not always enough;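 note: 0% = enzyme with probe and DMSO and 100% = no enzyme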
Target sequence (P0A9M0 whole entry, looked up): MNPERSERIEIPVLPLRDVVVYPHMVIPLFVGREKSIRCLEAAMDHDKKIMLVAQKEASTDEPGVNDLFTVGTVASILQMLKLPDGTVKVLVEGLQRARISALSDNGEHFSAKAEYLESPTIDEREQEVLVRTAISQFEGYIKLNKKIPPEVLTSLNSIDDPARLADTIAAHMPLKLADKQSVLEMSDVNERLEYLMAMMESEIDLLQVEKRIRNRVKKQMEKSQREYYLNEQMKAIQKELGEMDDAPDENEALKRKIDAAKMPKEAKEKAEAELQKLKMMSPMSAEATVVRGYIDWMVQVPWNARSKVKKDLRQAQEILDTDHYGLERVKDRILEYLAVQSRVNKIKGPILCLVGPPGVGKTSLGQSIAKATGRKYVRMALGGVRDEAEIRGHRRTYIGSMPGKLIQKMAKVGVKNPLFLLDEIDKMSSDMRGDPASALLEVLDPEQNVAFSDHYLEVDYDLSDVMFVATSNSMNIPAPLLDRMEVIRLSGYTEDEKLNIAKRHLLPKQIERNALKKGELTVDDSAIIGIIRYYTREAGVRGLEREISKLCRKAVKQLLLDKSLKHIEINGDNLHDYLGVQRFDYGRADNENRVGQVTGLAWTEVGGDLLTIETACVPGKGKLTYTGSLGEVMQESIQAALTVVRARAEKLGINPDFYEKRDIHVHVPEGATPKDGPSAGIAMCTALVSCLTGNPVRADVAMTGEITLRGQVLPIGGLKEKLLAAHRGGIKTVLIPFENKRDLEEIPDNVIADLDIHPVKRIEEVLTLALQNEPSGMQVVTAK
IDE act: activators of human insulin-degrading enzyme in cells | activation, % at 5.96 µM | HEK cells, FAbeta-B cleavage, fluorescence polarization; 0% vehicle, 100% cell-free pure enzyme wells | AID 493087 | 340,000 compounds, 0.073% hits;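 active = activation above the mean of all tested compounds plus 3 SD, set per screening campaign, cut at about 17% in these data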
Rin1-Abl confirm: Rin1-Abl interaction inhibition confirmation. AID 602124. inhibition, % at 7.35 µM. shares compounds with Rin1 Abl inh. TR-FRET Rin1-Abl binding, purified proteins. 1,300 compounds, 49% hits
GFP quencher: counter-screen for Rin1-Abl inhibitors: GFP fluorescence quenchers; shares compounds with Rin1 Abl inh; inhibition, % at 6.75 µM; 1,300 compounds, 8.5% hits; inhibitors/quenchers counterscreen;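 note: ABL1-eGFP fusion protein alone without its partner RIN1-SBP; 0% = protein with vehicle and 100% = wells lacking protein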
GFP quench dose: quenches GFP in dose response, Rin1-Abl counter-screen; shares compounds with Rin1 Abl inh; GFP fluorescence interference/quenching counterscreen; IC50, µM; 230 tested, under 10 active; call rule not given here;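 note: ABL1-eGFP fusion protein alone without its RIN1 binding partner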
E coli Lon conf: confirmation of E. coli Lon protease inhibitors. shares compounds with E coli Lon inh. purified E. coli Lon, fluorescence polarization. inhibition, % at 7.94 µM. 1,400 compounds, 31% hits; in the data active = inhibition above about 16%;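 note: 0% = enzyme with probe and DMSO and 100% = no enzyme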
Active calls of the source: *; . = not tested or not shown; + = active, no number. Cut-off read from the data, not from the text of the source, unless noted: active = inhibition above about 6.5%; inactive = the rest.

SMILES	PKA-R1A activ	PKA-R2B activ	Rin1 Abl inh	IDE cell inh	E coli Lon inh	IDE act	others
O=c1[nH]c2ccccc2n1C1CCN(C(CCc2ccccc2)c2nnnn2Cc2ccccc2)CC1 (configuration not stated)	.	.	1.2	.	-11.4	.
Cc1ccc2cc(C=C(C#N)C#N)c(Cl)nc2c1	-0.5	6.0	-5.5	6.0	163.9*	-5.7	E coli Lon conf=82.9*
CCN1/C(=C/C=C/C2=[N+](CC)c3ccccc3C2(C)C)C(C)(C)c2ccccc21	0.6	-12.4	-32.1	.	+	.	E coli Lon conf=+
CC(C)(C)c1ccc(C(=O)C2CCCN(C3CCC3)C2)cc1 (configuration not stated)	-8.8	2.3	-1.6	-2.2	3.0	1.3
CN1C[C@H](CNC(=O)OCc2ccccc2)C[C@@H]2c3cccc4c3c(cn4C)C[C@H]21	0.0	-6.0	-1.1	0.7	75.8*	4.0	E coli Lon conf=35.9*
C#CCOc1cc(C2C3=C(COC3=O)Nc3cc4c(cc32)OCO4)ccc1OC (configuration not stated)	-9.0	-2.7	1.7	2.2	7.5	5.8
Brc1ccc(Oc2cc(Br)c(Br)cc2Br)c(Br)c1	0.3	3.8	8.2*	-3.0	-0.3	2.5	Rin1-Abl confirm=13.2*;GFP quencher=-1.6
C[n+]1c2ccccc2nc2ccc(NCCO)cc21	-0.9	-4.4	-14.7	6.2	45.0	1.1
CSCCC(c1nnnn1C1CCCCC1)N1CCC(n2c(=O)[nH]c3ccccc32)CC1 (configuration not stated)	.	.	52.7*	.	1.8	.	Rin1-Abl confirm=44.2*;GFP quencher=-1.9;GFP quench dose=>67.5
CNc1ccc2nc3ccccc3[n+](C)c2c1	1.4	-4.0	-31.1	-3.5	94.8*	2.6	E coli Lon conf=106.4*
COC(=O)C1=C(c2cccc(OCc3ccccc3)c2)C[C@@H]2CC[C@H]1N2C(=O)NCc1cc(C)oc1C(F)(F)F	-8.2	4.9	2.6	6.4	26.2*	3.9	E coli Lon conf=-3.5
CCCCn1c(O)c(C(CC)=Nc2ccc(C(=O)O)cc2)c(=O)[nH]c1=O	1.4	7.0	1.3	4.0	-13.2	-4.1
COC(=O)C1=C(c2ccc(Cl)c(C(F)(F)F)c2)C[C@@H]2CC[C@H]1N2C	-2.2	-1.5	6.3	-2.9	5.0	5.6
CC/C(CC(c1ccccc1)c1c(O)c2ccccc2oc1=O)=N\NC(N)=S (configuration not stated)	3.3	-7.0	5.9*	-6.5	1.4	4.2	Rin1-Abl confirm=5.2;GFP quencher=0.3
CC(C)OC(=O)c1c(N)n(Cc2ccco2)c2nc3ccccc3nc12	15.0	-6.8	-3.4	-5.7	-3.1	7.4
COC(=O)C1=C(c2ccc(OC(F)(F)F)cc2)C[C@@H]2CC[C@H]1N2C(=O)NC(C)C	-5.8	-8.0	1.0	-4.8	-2.1	5.2
COCCOC(=O)c1c(N)n(Cc2ccco2)c2nc3ccccc3nc12	-5.4	6.8	-1.0	3.3	15.9*	-5.5	E coli Lon conf=6.7
CCOC(=O)Cn1cc(C=C2C(=O)N(C)C(=O)N(C)C2=O)c2ccccc21	-1.0	-5.9	0.5	4.3	-19.4	4.7
CCCN1CCc2cccc3c2[C@H]1Cc1ccc(O)c(O)c1-3	-9.9	-12.5	11.8*	0.6	11.7	-21.1	Rin1-Abl confirm=5.9;GFP quencher=8.6*
Cc1nc2c(=O)n(C)c(=O)nc-2n(C)n1	1.0	13.7	37.1*	4.1	-6.0	0.9	Rin1-Abl confirm=45.4*;GFP quencher=-0.2;GFP quench dose=>67.5
Cc1ccc(OCCOc2cccc(C=C3C(=O)NC(=O)NC3=O)c2)c(C)c1	-7.8	1.6	-1.0	4.9	-3.9	-6.1
O=C(c1ccco1)N1Cc2ccccc2-n2nncc2C1	-8.8	-9.1	-2.7	.	-3.4	.
Cc1cc(N2CCCC2)ccc1C=C(C#N)C#N	-15.5	-4.8	-1.2	7.7	-25.4	-5.0
CN1CC=C2C(C#N)=C(N)C(C#N)(C#N)C(c3ccncc3)C2C1 (configuration not stated)	-11.3	-13.6	-6.5	1.9	57.4*	4.8	E coli Lon conf=81.1*
COC[C@H]1OC(=O)c2coc3c2[C@@]1(C)C1=C(C3=O)[C@@H]2CCC(=O)[C@@]2(C)C[C@H]1OC(C)=O	-12.0	-16.3	-0.3	.	66.3	4.6
SMILES	PKA-R1A activ	PKA-R2B activ	Rin1 Abl inh	IDE cell inh	E coli Lon inh	IDE act	others
Cc1cccc(OP(N)(=O)Oc2cccc(C)c2C)c1C	-8.8	-6.0	0.9	6.1	5.8	4.6
CCOC(=O)c1c(NS(=O)(=O)c2ccccc2)n(CCCOC)c2nc3ccccc3nc12	2.4	-1.6	33.4*	-1.4	-6.9	0.8	Rin1-Abl confirm=0.6;GFP quencher=0.4
C[C@]12CC[C@H](O)CC1=CC(=O)C1C2CC[C@]2(C)C(=O)CCC12 (some centres not stated)	4.5	-3.9	12.9*	-0.5	1.3	1.2	Rin1-Abl confirm=6.2;GFP quencher=-1.1
CC(C)(C)c1ccc(O)c(N=Cc2c(O)ccc3ccccc23)c1	1.9	10.9	-2.5	-5.3	-298.0	5.2
COCCCn1c(N)c(C(=O)OCCOC)c2nc3ccccc3nc21	-1.5	4.5	0.1	2.8	-6.5	0.9
COc1ccc2c(c1O)-c1c(OC)c(OC)cc3c1[C@H](C2)N(C)CC3	4.2	5.6	1.1	0.0	-3.0	2.2
COC(=O)C1=C(c2cccc(OCc3ccccc3)c2)C[C@@H]2CC[C@H]1N2C(=O)NCc1cccc(C(F)(F)F)c1	2.4	-5.0	-1.3	0.2	0.1	0.6
CN1CCN(c2ccc([N+](=O)[O-])c3no[n+]([O-])c23)CC1	-0.9	-11.7	-21.6	-1.4	130.6*	12.2	E coli Lon conf=101.7*
CSCCC(c1nnnn1Cc1ccccc1)N1CCC(n2c(=O)[nH]c3ccccc32)CC1 (configuration not stated)	.	.	4.9	.	-2.0	.
COc1ccc2c(c1)NP(=S)(c1ccccc1)N2C (configuration not stated)	-3.6	1.3	-6.5	.	53.0*	0.0	E coli Lon conf=2.7
COC(=O)C1=C(c2ccc(Cl)c(C(F)(F)F)c2)C[C@@H]2CC[C@H]1N2C(=O)NCCOc1ccccc1	-7.2	2.9	1.6	1.9	8.1	3.4
O=[N+]([O-])c1ccc(N(CCO)CCO)c2c1no[n+]2[O-]	0.6	-2.7	-47.6	.	65.8*	.	E coli Lon conf=31.5*
O=P(/C(=N/O)N1CCCCC1)(N1CCOCC1)N1CCOCC1	8.5	1.6	-2.4	0.8	-0.5	2.1
COc1ccc(C(CC(C)=O)c2c(O)c3ccccc3oc2=O)cc1OC (configuration not stated)	-1.1	-6.2	1.8	.	15.4	.
CN1C(=O)C(Cc2ccc3c(c2)OCO3)C(=O)N(C)C1=O	.	.	.	5.7	.	.
C=Cc1cc(OC)c2c(c1)c(=O)oc1c2cc(OC)c2c(O)ccc(C3OC(C)C(O)C(C)(O)C3O)c21 (configuration not stated)	-0.1	-10.3	21.5*	.	4.6	10.5	Rin1-Abl confirm=-5.0;GFP quencher=1.0

High-throughput results: PubChem BioAssay, The Scripps Research Institute Molecular Screening Center
